Drawing on PubChem BioAssay AID1566 (Sanford-Burnham Center for Chemical Genomics, 2009), this text covers inhibition for 49 compounds.

The structures appear in SMILES notation. Screen size: about 290,000 compounds; about 1,800 (0.62%) were called active. No stated cut-off is given here; in the data, active means inhibition above about 50%; inactive means the rest. The full list was thinned out, with actives kept by preference.

A short description of the experiment: inhibition of NOD2-driven NF-kB reporter – cell-based, luminescence, uHTS, HEK293 (AID 1566). As to conditions: HEK293 NOD2/NF-kB luciferase reporter, at 4 µM, stronger effect = higher value. For orientation: In a reporter assay the amount or activity of a reporter protein is the signal.
In general, inhibition refers to the change of the read-out against control, counted positive when it falls. As for `Cc1cccc(-n2c(O)c(C=NCCN3CCNCC3)c(=O)[nH]c2=S)c1`, the inhibition was -4.3% (inactive).

`Cc1oc(-c2cccs2)nc1CSCC(=O)N1CCC2(CC1)OCCO2`: the inhibition is 57.1% (active).

Regarding `Cc1[nH]c2ccc(OC(F)(F)F)cc2c1CCNCc1ccc(Cl)cc1`, the inhibition is 2.1% (inactive).

For the compound `O=C(Nc1ccc(OC(=O)N2CCCCC2)cc1)N1CCOCC1`, the inhibition is 62.5% (active).

Consider `CC12CC[C@H]3[C@@H](CCC4(O)C[C@H](O)CCC34/C=N/NC(=O)c3ccc(O)cc3)C1(O)CCC2C1=CC(=O)OC1` (some centres undefined), for which the inhibition was 9.1% (inactive).

For the compound `C=CCn1c(O)c(C(C)=NC2CC2)c(=O)[nH]c1=O`, the inhibition was 4.6% (inactive).

Take `C[n+]1c2ccccc2nc2ccc(NCCO)cc21`: the inhibition was 41.7% (inactive).

Regarding `CCNC(=O)[C@H]1O[C@@H](n2cnc3c(N)ncnc32)[C@H](O)[C@@H]1O`, the inhibition is -24.1% (inactive).

Regarding `Clc1ccccc1NC1=NCCCS1`, the inhibition is -11.5% (inactive).

Turning to `CCOc1ccc(-n2c(-c3cccs3)nc3ccccc3c2=O)cc1`, the inhibition is 21.3% (inactive).

Regarding `CCCNS(=O)(=O)c1ccc(OCC(=O)N2CCN(Cc3ccc4c(c3)OCO4)CC2)cc1`, the inhibition is 20.9% (inactive).

As to `O=C(NCc1cccnc1)Nc1ccc([N+](=O)[O-])cc1`, the inhibition was -1.2% (inactive).

As for `Cc1ccc(N2C(=O)NC(=O)/C(=C\c3ccc([N+](=O)[O-])o3)C2=O)cc1`, the inhibition is 10.6% (inactive).

For the compound `CC12CC[C@H]3[C@@H](CCC4(O)C[C@H](O)CCC34/C=N/NC(=O)c3ccccc3O)C1(O)CCC2C1=CC(=O)OC1` (some centres undefined), the inhibition was 17.2% (inactive).

Take `FC(F)(F)c1cccc(C2NCc3ccccc3-n3cccc32)c1` (centres undefined): the inhibition was 9.8% (inactive).

In the case of `COc1ccc(CNCCc2ccc(Cl)cc2Cl)cc1`, the inhibition is -27.6% (inactive).

`CCCC1COC(Cn2cncn2)(c2ccc(Cl)cc2Cl)O1` (centres undefined): the inhibition is 5.9% (inactive).

For `O=[N+]([O-])c1ccccc1CN1CC=C(c2ccc(F)cc2)CC1`, the inhibition was -15.5% (inactive).

`COc1cc2c(cc1OC)C(C(=O)N(C)C1CCCCC1)C1CCCCN1C2=O` (centres undefined): the inhibition was 9.9% (inactive).

Regarding `COc1ccc(C(=O)N/N=C/C23CC[C@@H](O)CC2(O)CC[C@@H]2[C@@H]3CCC3(C)C(C4=CC(=O)OC4)CCC23O)cc1` (some centres undefined), the inhibition is 27.3% (inactive).

Turning to `CC(C)CNP(=S)(c1ccccc1)C(C)(C)C` (centres undefined), the inhibition is 10.7% (inactive).

Turning to `COc1ccc2[nH]c(C)c(CCNCc3cc(OC)c(OC)c(OC)c3)c2c1`, the inhibition is 6.9% (inactive).

Take `O=C(Cn1nc(Cc2cccnc2)c2ccccc2c1=O)N1CCC2(CC1)OCCO2`: the inhibition was 20.3% (inactive).

`COc1cc(N2CCOCC2)ccc1/C=C1\C(=O)NC(=O)N(C2CCCCC2)C1=O`: the inhibition was 12% (inactive).

As for `CCC(=O)Nc1cc(C(=O)N2CCC3(CC2)OCCO3)ccc1S(=O)(=O)c1ccc(C)cc1`, the inhibition is 0.8% (inactive).

Turning to `Cc1nc2ccc(Cl)cc2c(=O)n1-c1cccc(Cl)c1`, the inhibition is -2.1% (inactive).

`Cc1ccc2cccc(OC(=O)N(C)c3ccccc3)c2n1`: the inhibition is 5.1% (inactive).

Take `N=C1C(c2ccccc2)=C(O)CN1Cc1ccco1`: the inhibition was 8.2% (inactive).

For the compound `O=C(c1ccc(N2CCCCC2)c([N+](=O)[O-])c1)N1CCC2(CC1)OCCO2`, the inhibition is 9.1% (inactive).

Consider `NC(=S)c1cn(C2OC(CO)C(O)C2O)c2ncnc(N)c12` (centres undefined), for which the inhibition was 69.1% (active).

As to `Cc1c(C(=O)N2CCC3(CC2)OCCO3)oc2ccc(S(=O)(=O)N3CCOCC3)cc12`, the inhibition is 9.5% (inactive).

As to `O=C(COc1ccc2ccc(=O)oc2c1)N1C[C@H]2C[C@@H](C1)c1cccc(=O)n1C2`, the inhibition is -2.7% (inactive).

In the case of `Cc1ccsc1-c1nc(CSCC(=O)N2CCC3(CC2)OCCO3)c(C)o1`, the inhibition is 11.3% (inactive).

On to `C=C(C=O)C[C@@H]1C[C@H](O)C2OC3C[C@]4(C)OC5/C=C\CC6OC7C(CC=CCC6OC5CCCC4OC3CC2O1)OC1CC2OC3CC(=O)OC3C[C@@H](C)C[C@@]2(C)OC1C[C@@H]7C` (some centres undefined), for which the inhibition was 58.2% (active).

For `CCn1c(O)c(C=Nc2ccc(N3CCOCC3)cc2)c(=O)n(CC)c1=S`, the inhibition was 22.7% (inactive).

With `C=CCn1c(O)c(/C(C)=N/NC(=S)Nc2ccccc2)c(=O)[nH]c1=O`, the inhibition was 10.8% (inactive).

As to `CCCCNS(=O)(=O)c1ccc(OCC(=O)N2CCN(Cc3ccc4c(c3)OCO4)CC2)cc1`, the inhibition was 51.1% (active).

With `CCOc1ccc(-c2cc(C)[n+](CCO)c(-c3ccc(OCC)cc3)c2)cc1`, the inhibition is 0.3% (inactive).

Turning to `CCCCn1c(O)c(C(C)=NCCN2CCOCC2)c(=O)[nH]c1=O`, the inhibition is 2.3% (inactive).

For the compound `CNc1ccc2nc3ccccc3[n+](C)c2c1`, the inhibition was 54.7% (active).

In the case of `COc1ccc(C2=NS(=O)(=O)N(C)C(C(=O)N3CCC4(CC3)OCCO4)=C2)cc1OC`, the inhibition is 8.1% (inactive).

As for `C[C@H]1[C@H](OC(=O)CCC(=O)NCc2ccc(C(=O)O)cc2)O[C@@H]2O[C@@]3(C)CC[C@H]4[C@H](C)CC[C@@H]1C24OO3`, the inhibition is 26.4% (inactive).

Consider `CCCCn1c(=O)c(C(=O)Nc2ccccc2N)c(O)c2ccccc21`, for which the inhibition was 2.4% (inactive).

Take `CC(C)CCOP(N)(=O)Oc1ccccc1` (centres undefined): the inhibition is -6.2% (inactive).

As for `CCn1nc(-c2cccs2)nc2c(=O)n(C)c(=O)nc1-2`, the inhibition was 72.1% (active).

As for `CC(=O)Nc1cc(C(=O)N2CCC3(CC2)OCCO3)ccc1S(=O)(=O)c1ccc(C)cc1`, the inhibition is 52.9% (active).

For the compound `CCOc1ccc(-c2cc(C)[n+](CCc3ccc(OC)c(OC)c3)c(-c3ccc(OCC)cc3)c2)cc1`, the inhibition is 58.6% (active).

Regarding `COC(=O)c1nc(-c2ccc3c(n2)C(=O)C(N)=C(OC)C3=O)c(N)c(-c2ccc(OC)c(OC)c2O)c1C`, the inhibition was 57.2% (active).

`Cn1ncnc2c(=O)n(C)c(=O)nc1-2`: the inhibition was 45.4% (inactive).
